The results in this text go back to ChEMBL document CHEMBL3433997, “St. Jude Leishmania screening dataset” (2016).

Each structure is given as a SMILES string.

Holding throughout (assay type): functional
The target of experiment [1] is Solute carrier family 2, facilitated glucose transporter member 1 (Homo sapiens) (UniProt P11166). Nature of the experiment: ST_JUDE_LEISH: Cytotoxicity at 2uM final concentration against transgenic Leishmania Mexicana promastigotes LmGLUT1 that are glucose transport deficient and complemented with the human glucose transporter GLUT1. Activity is measured by DNA content using SYBR green in vitro.
Solute carrier family 2, facilitated glucose transporter member 1 (Homo sapiens), sequence (P11166 whole entry): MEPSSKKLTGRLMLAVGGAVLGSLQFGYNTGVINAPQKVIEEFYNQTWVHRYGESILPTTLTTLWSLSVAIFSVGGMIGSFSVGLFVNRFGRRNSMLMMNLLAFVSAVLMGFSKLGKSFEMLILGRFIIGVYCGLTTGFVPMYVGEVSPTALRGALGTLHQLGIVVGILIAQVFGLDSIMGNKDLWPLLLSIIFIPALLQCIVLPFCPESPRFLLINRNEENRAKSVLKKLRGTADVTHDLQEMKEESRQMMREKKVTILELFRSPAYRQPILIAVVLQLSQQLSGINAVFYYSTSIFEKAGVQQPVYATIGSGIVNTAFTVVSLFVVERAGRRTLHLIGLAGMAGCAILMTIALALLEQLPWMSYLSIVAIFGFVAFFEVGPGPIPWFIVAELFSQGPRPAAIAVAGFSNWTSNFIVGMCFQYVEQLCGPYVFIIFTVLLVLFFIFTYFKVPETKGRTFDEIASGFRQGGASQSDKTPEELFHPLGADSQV

Experiment [2] deals with Hexose transporter 1 (Plasmodium falciparum) (UniProt O97467). Put plainly: ST_JUDE_LEISH: Cytotoxicity at 2uM final concentration against transgenic Leishmania Mexicana promastigotes LmPfHT that are glucose transport deficient and complemented with the Plasmodium falciparum hexose transporter. Activity is measured by DNA content using SYBR green in vitro.
In experiment [3] the target is Glucose transporter (Leishmania mexicana) (UniProt O61059). Nature of the experiment: ST_JUDE_LEISH: Cytotoxicity at 2uM final concentration against transgenic Leishmania Mexicana promastigotes LmGT2 that are glucose transport deficient and complemented with the L. Mexicana glucose transporter 2. Activity is measured by DNA content using SYBR green in vitro.

As usually defined, the inhibition is the drop in the measured response relative to a control, in per cent. Turning to `Cc1cc(-c2ccc(CNCCc3cccs3)cc2)ccc1S(=O)(=O)NCc1ccccc1`, the results for the inhibition in experiment [1], in experiment [2] and in experiment [3] were 13%, 17.3% and 8.49%, respectively.
For `O=C(NCC1CC1)C1CCN(C(c2ccccc2)c2ccc(Cl)c(Cl)c2)CC1` (stereo not drawn), in that order: -0.49%, 1.49% and 0.06%.
Regarding `COc1ccc(-c2nc(-c3ccc([N+](=O)[O-])cc3)no2)cc1OC`, the figures for the inhibition in experiment [1], in experiment [2] and in experiment [3] were 1.91%, 2.39% and 1.76%, respectively.
Take `COc1cc(C)nc2ccc(NC(=O)COCC(=O)Nc3ccc4nc(C)cc(OC)c4c3)cc12`: the inhibition in experiment [1] was 4.3%; in experiment [2] it was 3.83%; in experiment [3], 3.64%.
In the case of `Cc1c[nH]c2cc(/C=C/C(=O)NC3CCC(CCN4CCc5ccc(C#N)cc5CC4)CC3)ccc12` (stereo not drawn), the results for the inhibition in experiment [1], in experiment [2] and in experiment [3] were 2.72%, 1.75% and 2.01%, respectively.
The matching figures for `COc1ccc(N2CCc3c(-c4cccc5cnccc45)cc(C)nc32)c(C)c1`: -0.79%, 0.13% and -0.88%.
As to `CN1CCCN(Cc2cccc(-c3ccc(NC(=O)c4cccc(C#N)c4)cc3)c2)CC1`, the figures for the inhibition in experiment [1], in experiment [2] and in experiment [3] were 28.9%, 12.9% and 9.31%, respectively.
For `CCN1CCN(C(=O)NC(C(=O)N2CCCC(COc3ccc(Cc4ccccc4)cc3)C2)c2cccs2)C(=O)C1=O` (stereo not drawn), in that order: 3.59%, 3.3% and 4.28%.
For `C[C@@H](CC1CCCCC1)OC(=O)N(C)[C@H]1CCN(C#N)C1`, in that order: 14%, 8.54% and 8.86%.
For `COc1ccc2ncc(F)c(CCN3CC[C@@H](CNCc4cc(C)c5c(c4)OCCO5)C3)c2n1`, in that order: 7.09%, 8.46% and 5.39%.
Consider `O=C(Nc1ccc(N2CCN(Cc3cccc(F)c3)CC2)cc1)c1cccs1`, for which the inhibition is 3.08% in experiment [1], 2.27% in experiment [2] and 4.59% in experiment [3].
The matching figures for `O=C(CCc1c[nH]cn1)Nc1cccc(-c2cccc(-c3nc4ccccc4[nH]3)c2)c1`: 14.3%, 13.2% and 11.3%.
The matching figures for `CCN(CCCN1CCCCC1)c1cc(C)nc(Nc2cccc3c2CCCC3)n1`: 3.95%, 2.39% and 1.57%.
The matching figures for `CC(C)Nc1nc(NCCc2c[nH]cn2)nc(Nc2ccc(Oc3ccccc3)cc2)n1`: 2.08%, 2.71% and -1.98%.
In the case of `CCOC(=O)c1ccc(OCCCCCCOc2ccc(Br)cc2)cc1`, the inhibition in experiment [1] was 1.32%; in experiment [2], 4.52%; in experiment [3], -0.5%.
Consider `N=C(N)NN=Cc1cc([N+](=O)[O-])ccc1Sc1ccccc1CO`, for which the figures for the inhibition in experiment [1], in experiment [2] and in experiment [3] were 1.08%, 1.61% and 0.68%, respectively.
For `CS(=O)(=O)CCNCc1cccc(-c2cc3c(Nc4ccc(OCc5cccc(F)c5)c(Cl)c4)ncnc3s2)c1`, in that order: -0.25%, -0.11% and -2.47%.
The matching figures for `CCOC(=O)c1cc(C(=O)NCCCCN2CCC(c3ccc(CC)cc3OCC)CC2)ccc1-c1ccc(C(F)(F)F)cc1`: 10.1%, 8.59% and 3.34%.
Consider `O=C(N[C@@H](CC1CCCCC1)C(=O)NC1CC1)c1ccc(O)c(-c2cccc(C(F)(F)F)c2)c1`, for which the values for the inhibition in experiment [1], in experiment [2] and in experiment [3] were 3.48%, 2.6% and 3.88%, respectively.
The matching figures for `Cc1[nH]c(C)c(-c2ccc(Oc3ccc(Cl)cc3)cc2)c(=O)c1Cl`: 2.75%, 2.92% and 1.25%.
The matching figures for `C#CCN(Cc1ccc2[nH]c(N)nc(=O)c2c1)c1ccc(C(=O)N[C@@H](CCC(=O)O)C(=O)O)cc1`: 4.21%, 3.35% and 3.66%.
With `COC(=O)c1ccc(NC(=O)Nc2ccc(Cn3ncc(N4CCCNCC4)c(Cl)c3=O)cc2)cc1`, the results for the inhibition in experiment [1], in experiment [2] and in experiment [3] were -0.9%, 0.77% and -0.5%, respectively.
`COc1cccc(OC)c1OCCCOc1c(C)nc(N)nc1N`: the inhibition in experiment [1] was found to be 0.61%; in experiment [2] it was 1.79%; in experiment [3], 0.4%.
The matching figures for `CCCc1cc(Cc2cnc(N)nc2N)cc(CC)c1OC`: 6.06%, 4.59% and 2.29%.
Regarding `NC(=O)C1CCN(Cc2ccc(-c3cccc(-c4nc5cc(F)ccc5[nH]4)c3)cc2)CC1`, the inhibition is -0.89% in experiment [1], -0.57% in experiment [2] and -1.49% in experiment [3].
For `CC(=O)N1N=C(c2ccc(Cl)cc2)Sc2c1nc(-c1ccccc1)n2C(C)=O`, in that order: 2.66%, 1.84% and 2.48%.
For `O=C(NC1CCN(Cc2ccccc2)CC1)c1ccc(-c2nc3cc(Cl)c(F)cc3[nH]2)s1`, in that order: 3.32%, 3.3% and 4.27%.
The matching figures for `CNC(=O)c1cnc(Nc2ccc(OCC(O)CN(C)C)cc2)nc1Nc1cccc(Br)c1` (stereo not drawn): 11.4%, 11.1% and 9.84%.
For `Nc1nc(N)c2c(n1)CCC(c1ccccc1)C2` (stereo not drawn), the inhibition was 2.39% in experiment [1], 1.07% in experiment [2] and 1.39% in experiment [3].
For `O=C(NC1CCCCN(Cc2ccccc2O)C1)c1ccc(-c2ccccc2)cc1` (stereo not drawn), in that order: 2.73%, 2.62% and 2.4%.
The matching figures for `COc1ccc(CC(C)CON2C(N)=NC(N)=NC2(C)C)cc1` (stereo not drawn): 4.07%, 4.35% and 4.04%.
The matching figures for `CCCN1CCc2c(sc3nc(SCC(=O)Nc4ccc(C)cc4)n(-c4ccc(C)cc4)c(=O)c23)C1`: 6.06%, 3.25% and 3.72%.
Turning to `COc1ccc2cc(-c3nc(-c4c(Cl)cccc4Cl)[nH]c3-c3ccnc(NCCCN4CCCCC4C)c3)ccc2c1` (stereo not drawn), the inhibition is 0.59% in experiment [1], -0.07% in experiment [2] and 0.19% in experiment [3].
For `Cc1cc(NC(=O)c2ccc(S(=O)(=O)N(Cc3ccccc3)C(C)C)cc2)no1`, in that order: 3.7%, 3.18% and 3.77%.
With `COc1ccc(-c2ccc(NC(=O)c3ccc(Cl)cc3)cc2)cc1CN(C)CCN(C)C`, the inhibition is 9.47% in experiment [1], 4.95% in experiment [2] and 2.75% in experiment [3].
For `Cc1nc2nc(N)nc(N)c2c(C)c1Cc1cccs1`, in that order: 1.85%, 1.16% and 2.44%.
